Hits are enriched below; roughly 19% of the tested compounds scored in any of these assays.
HT1080 IDH1KD tx: HT-1080 IDH1 knockdown cell toxicity (counter line) | HT-1080 IDH1 knockdown viability, ATP luminescence, 48 h | 360,000 tested, 2% active | Potency, µM (doses to about 46.1 µM), for the others: at the highest dose activity, negative = toxicity, usual class: cytotoxic;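 further: 0% = DMSO wells and -100% = cell-free medium wells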
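IDH1KD HT-1080 cells, 750/well, RPMI + 5% FBS; compound pinned after 2 h settling; 48 h, 37 °C; CellTiter-Glo luminescence; % activity normalised to DMSO and no-cell wells; curves fitted, classed by r2 and efficacy.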
KB-3-1 tox: KB-3-1 parental cell cytotoxicity | KB-3-1 viability, CellTiter-Glo ATP luminescence, 72 h | Potency, µM (doses to about 46.1 µM), hits mostly cytotoxic | 400,000 tested, 1.4% active; further: nearly all actives have a fitted effect of over 60% in size
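Luminescent ATP read-out (CellTiter-Glo) measures survival of drug-naive KB-3-1 cells after 72 h compound exposure at 37 °C. Titration series was screened from lowest to highest concentration, with DMSO vehicle plates as background controls.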
KB-V1 MDR tox: KB-V1 MDR subline cytotoxicity. KB-V1 MDR cells viability, CellTiter-Glo, 72 h. Potency, µM (series often up to 46.1 µM), hits mostly cytotoxic. 400,000 tested, 3.4% active; further: nearly all actives have a fitted effect of over 60% in size
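In this primary screen, KB-V1 cells overexpressing P-gp are incubated with library compounds (lowest to highest concentration) for 72 h at 37 degrees C before a luminescent ATP viability read.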
TDP1 cell CPT: DT40-hTDP1 cell growth loss with CPT; chicken DT40 Tdp1-/-;hTDP1 cells + 20 nM CPT, ATP luminescence, 48 h; Potency, µM (doses to about 46.2 µM), without a hit: top-dose activity change, negative = growth inhibition, hits mostly inhibitors; 420,000 tested, 12% active; AID 686979; further: nearly all actives have a fitted effect of over 55% in size
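Cell growth measured by CellTiter-Glo luminescence after a minimum 48 h, 37 C compound exposure with 20 nM CPT in Tdp1-knockout DT40 cells stably expressing hTDP1, seeded 400/well; qHTS titration format.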
DT40 TDP1 no CPT: qHTS for Inhibitors of human tyrosyl-DNA phosphodiesterase 1 (TDP1): qHTS in cells in absence of CPT | DT40 Tdp1-/- hTDP1 cells, no CPT, ATP luminescence, 48 h | Potency, µM (highest dose often 46.2 µM), without a hit: top-dose activity change, negative = growth inhibition, actives largely listed as inhibitors | 420,000 tested, 15% active; further: nearly all actives have a fitted effect of over 55% in size
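Chicken DT40 Tdp1-/- cells complemented with human TDP1, screened without camptothecin (DMSO vehicle only), 400 cells/well. Compounds pin-transferred, cells incubated at 37 °C for at least 48 hr. Growth read as ATP-dependent luminescence (CellTiter-Glo, 30 min at RT).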
HT1080NT lethal: kills 2HG-producing HT-1080-NT fibrosarcoma cells; HT-1080-NT fibrosarcoma viability, CellTiter-Glo ATP luminescence, 48 h; Potency, µM (titrated, usually from 46.1 µM), for the others: at the top dose activity, negative = less viability, usual class: cytotoxic; AID 686970; 360,000 tested, 1.6% active;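 further: NT is the 2HG producing partner of a matched IDH1 knockdown line; 0% = DMSO-treated cells and -100% = media-only wells without cells; nearly all actives have a fitted effect of over 55% in size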
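Toxicity toward the 2HG-producing NT line was scored as %Activity, normalised to DMSO and no-cell wells, from CellTiter-Glo luminescence after 48 hours' treatment.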
An asterisk follows results filed as active; ! = a repeat was not active; [ ] = remark or other dose. The call rests on the fitted dose curve; in most records, active means well fitted curve in the direction sought with a large enough effect; inconclusive means small, poorly fitted or top-dose-only effect, or another doubt; inactive means no such curve, though single readings can be large; an effect the other way counts as inactive or inconclusive. Unless noted, on the % scale 0 is the no-effect control and ±100 the full control effect; potency means the concentration at half of the fitted maximal effect.

How did CC(C)CCNC(=O)c1cccc(S(=O)(=O)N2CCc3ccccc32)c1 do in these assays?
HT1080 IDH1KD tx: -26%; KB-3-1 tox: inactive; KB-V1 MDR tox: inactive; TDP1 cell CPT: 15µM*; DT40 TDP1 no CPT: inconclusive; HT1080NT lethal: -4%

Results for CCN(C(C)=O)c1nc(CSc2nnc(NC(C)C)s2)cs1 ?
HT1080 IDH1KD tx: 7%; KB-3-1 tox: inactive; KB-V1 MDR tox: 23µM*; TDP1 cell CPT: -15%; DT40 TDP1 no CPT: inconclusive; HT1080NT lethal: 12%

What do the screens show for `COC(=O)CSc1nnc(-c2cccc(O)c2)o1`?
TDP1 cell CPT: 24%; DT40 TDP1 no CPT: 16%

What do the screens show for `O=c1cc(CSc2ccc(Cl)cc2)nc(-c2ccccn2)[nH]1`?
HT1080 IDH1KD tx: -29%; KB-3-1 tox: 13µM*; KB-V1 MDR tox: inactive; TDP1 cell CPT: 4.1µM*; DT40 TDP1 no CPT: 4.1µM*; HT1080NT lethal: -17%

Results for CC1(C)C(=O)OC(c2cccn2-c2ccc([N+](=O)[O-])cc2)C(C)(C)C1=O (stereo not drawn) ?
HT1080 IDH1KD tx: 10%; KB-3-1 tox: inactive; KB-V1 MDR tox: inactive; TDP1 cell CPT: 15µM*; DT40 TDP1 no CPT: 23µM*; HT1080NT lethal: 7%

Results for CCC1CN(C(=O)N2CCC(C(=O)NCc3ccccc3OC)CC2)c2ccccc2O1 (stereo not drawn) ?
HT1080 IDH1KD tx: -7%; KB-3-1 tox: inconclusive; KB-V1 MDR tox: inactive; TDP1 cell CPT: inconclusive; DT40 TDP1 no CPT: inconclusive; HT1080NT lethal: 0%

What do the screens show for `O=C(c1nn(Cc2ccccc2)c(=O)c2ccccc12)N1CCc2ccccc2C1`?
HT1080 IDH1KD tx: -1%; KB-3-1 tox: inactive; KB-V1 MDR tox: inconclusive; TDP1 cell CPT: -27%; DT40 TDP1 no CPT: 16µM*; HT1080NT lethal: 4%

Results for O=C(NC1(C(F)(F)F)N=C(c2ccccc2)N(Cc2ccccc2)C1=O)c1ccc(F)cc1 (stereo not drawn) ?
KB-3-1 tox: inactive; KB-V1 MDR tox: inactive; TDP1 cell CPT: 21µM*; DT40 TDP1 no CPT: inconclusive

How did O=[N+]([O-])c1cccnc1N1CCCCC1 do in these assays?
HT1080 IDH1KD tx: 4%; KB-3-1 tox: inactive; KB-V1 MDR tox: inactive; TDP1 cell CPT: -2%; DT40 TDP1 no CPT: 5%; HT1080NT lethal: 2%

Results for CCN(C(=O)c1cc2c(=O)oc3ccccc3c2s1)c1ccccc1F ?
KB-3-1 tox: inactive; KB-V1 MDR tox: inactive; TDP1 cell CPT: inconclusive; DT40 TDP1 no CPT: inconclusive

How did Cc1ccccc1Nc1nnc(SCC(=O)c2c(N)n(C)c(=O)n(C)c2=O)s1 do in these assays?
HT1080 IDH1KD tx: 0%; KB-3-1 tox: inconclusive; KB-V1 MDR tox: inactive; TDP1 cell CPT: -7%; DT40 TDP1 no CPT: inconclusive; HT1080NT lethal: -8%

What do the screens show for `COc1cccc(C(=O)NC2CC3CCC(C2)N3Cc2ccccc2)c1` (stereo not drawn)?
HT1080 IDH1KD tx: 0%; KB-3-1 tox: inactive; KB-V1 MDR tox: inactive; TDP1 cell CPT: -8%; DT40 TDP1 no CPT: -1%; HT1080NT lethal: -2%

What do the screens show for `CCCCc1nc2ccccc2n2c(-c3ccc(OC)cc3)c3c(=O)n(C)c(=O)n(C)c3c12`?
KB-3-1 tox: inconclusive; KB-V1 MDR tox: inconclusive; TDP1 cell CPT: inconclusive; DT40 TDP1 no CPT: 18µM*

What do the screens show for `CCC(C)NC(=O)CCCN1C(=O)CCn2nc(-c3cccn3C)cc21` (stereo not drawn)?
KB-3-1 tox: inactive; KB-V1 MDR tox: inactive; TDP1 cell CPT: -11%; DT40 TDP1 no CPT: 0%

How did CCCNC(=O)C1(C)CCCN(CCOc2ccccc2)C1 (stereo not drawn) do in these assays?
HT1080 IDH1KD tx: 2%; KB-3-1 tox: inactive; KB-V1 MDR tox: inactive; TDP1 cell CPT: inconclusive; DT40 TDP1 no CPT: inconclusive; HT1080NT lethal: 5%

What do the screens show for `CCc1nc(SC)ncc1C(=O)N1CCN(c2cc(Cl)ccc2C)CC1`?
KB-3-1 tox: inactive; KB-V1 MDR tox: inactive; TDP1 cell CPT: inconclusive; DT40 TDP1 no CPT: 21µM*

How did CCCCCCCCN1[C@@H](CC(=O)OCC)c2cc(F)ccc2S1(=O)=O do in these assays?
HT1080 IDH1KD tx: -5%; KB-3-1 tox: inconclusive; KB-V1 MDR tox: 15µM*!; TDP1 cell CPT: inconclusive; DT40 TDP1 no CPT: inconclusive; HT1080NT lethal: 0%

Results for COc1cccc(NC(=O)Cn2c(=O)n(Cc3ccc(F)cc3)c(=O)c3sc4ccccc4c32)c1 ?
KB-3-1 tox: inactive; KB-V1 MDR tox: inactive; TDP1 cell CPT: inconclusive; DT40 TDP1 no CPT: -18%

What do the screens show for `CCOc1ccc(-c2cc(C(=O)N3CCN(c4cccc(C)c4)C(C)C3)c3ccccc3n2)cc1` (stereo not drawn)?
KB-3-1 tox: inconclusive; KB-V1 MDR tox: inactive; TDP1 cell CPT: 16µM*; DT40 TDP1 no CPT: 7.3µM*

How did COc1ccccc1C(=O)Nc1ccc(S(=O)(=O)N2CCc3ccccc32)cc1 do in these assays?
HT1080 IDH1KD tx: 1%; KB-3-1 tox: inactive; KB-V1 MDR tox: inconclusive; TDP1 cell CPT: inconclusive; DT40 TDP1 no CPT: 21µM*; HT1080NT lethal: 2%

What do the screens show for `O=C(C(=O)N1CCN(c2ccc([N+](=O)[O-])cc2)CC1)c1cn(CC(=O)N2CCOCC2)c2ccccc12`?
HT1080 IDH1KD tx: -1%; KB-3-1 tox: inactive; KB-V1 MDR tox: inactive; TDP1 cell CPT: inconclusive; DT40 TDP1 no CPT: inconclusive; HT1080NT lethal: -6%

Results for O=C(CCCCCCCC(=O)N1CCCCCC1)N1CCCCCC1 ?
HT1080 IDH1KD tx: 1%; TDP1 cell CPT: 23µM*; DT40 TDP1 no CPT: inconclusive; HT1080NT lethal: 0%

Assay outcomes from PubChem.
